{"source": "PubChem BioAssay AID463173", "about": "(ICCB-Longwood Screening Facility, Harvard Medical School, 2010)", "note": "In all, about 52,000 compounds went through this assay and about 1,700 (3.3%) were called active. Cut-off read from the data, not from the text of the source: active = survival mostly below about 52% (no sharp cut-off); inactive = mostly above about 56%. This excerpt belongs to a sample that is enriched for actives.", "data": [{"tested_on": "Wild type", "experiment": "growth inhibition of S. aureus wild type versus tarO mutant, primary screen, teichoic acid synthesis inhibitors, RN4220, OD600 (AID 463173)", "details": "S. aureus RN4220 wild type/DeltatarO growth, OD600, 18 h, hits give low values, screened at 18.75 µg/mL (by protocol)", "values": [{"smiles": "CCc1c(CN2CCN(c3ccccc3F)CC2)csc1C", "survival": "52% (inactive)"}, {"smiles": "CCn1c2ccccc2c2cc(NC(=O)COc3ccc(C)cc3C)ccc21", "survival": "8% (active)"}, {"smiles": "O=C(CSc1nnc(-c2ccccc2)o1)N1CCCc2ccccc21", "survival": "68% (inactive)"}, {"smiles": "COc1ccc(OC)c(CNS(=O)(=O)c2ccc(-c3cc(C(F)(F)F)on3)s2)c1", "survival": "-6% (active)"}, {"smiles": "COc1ccc(NC(=O)CSc2nc3ccccc3nc2N2CCC(C)CC2)cc1", "survival": "45% (inactive)"}, {"smiles": "COc1ccccc1Nc1ncnc2c1nc1n2CCCCC1", "survival": "133% (inactive)"}, {"smiles": "COc1ccc(OC)c(CNC(=O)c2cc(=O)[nH]c3ccc(S(=O)(=O)N4CCCCC4C)cc23)c1", "note": "(stereo not given)", "survival": "1% (active)"}, {"smiles": "COc1ccc(-c2cn3c(n2)sc2cc(C(=O)Nc4c(C)cccc4C)ccc23)cc1", "survival": "83% (inactive)"}, {"smiles": "Cc1ccc(NC(=O)N2CC3CCCN3c3ccccc32)cc1C", "note": "(stereo not given)", "survival": "-2% (active)"}, {"smiles": "Cc1cccc(-n2ncc3c(Nc4c(C)cc(C)cc4C)ncnc32)c1", "survival": "83% (inactive)"}, {"smiles": "CCOc1ccc(CC(=O)NCCc2csc3nc(-c4ccccc4F)nn23)cc1", "survival": "119% (inactive)"}, {"smiles": "CCOC(=O)c1cnc2ccc(OC)cc2c1NCCc1ccccc1", "survival": "0% (active)"}, {"smiles": "COc1ccc(CCNS(=O)(=O)c2ccc(F)c(C(=O)Nc3ccc(Cl)cc3)c2)cc1OC", "survival": "126% (inactive)"}, {"smiles": "O=C(CSc1nc(=O)n(Cc2ccco2)c2c1CCC2)Nc1ccccc1C(F)(F)F", "survival": "138% (inactive)"}, {"smiles": "CCc1ccccc1NC(=O)CC1NCCNC1=O", "note": "(stereo not given)", "survival": "87% (inactive)"}, {"smiles": "CCN(CC)CCNC(=O)c1ccc(-n2c(-c3ccccc3)cc3c2CCCC3)cc1", "survival": "2% (active)"}, {"smiles": "Cc1ccc(C)c(N2CCN(C(=O)C3CCN(c4nc(-c5ccc(C(C)C)cc5)no4)CC3)CC2)c1", "survival": "87% (inactive)"}, {"smiles": "CC(C)OC(=O)C1=C(N)OC2=C(C(=O)CCC2)C1c1ccccc1F", "note": "(stereo not given)", "survival": "114% (inactive)"}, {"smiles": "CCc1ccc(OCc2nc(-c3ccc(OC)c(OC)c3)no2)c(Br)c1", "survival": "38% (inactive)"}, {"smiles": "CCCN(C(=O)Cc1nc(-c2ccc(OC)cc2)no1)c1ccccc1C", "survival": "87% (inactive)"}, {"smiles": "Cn1cc(S(=O)(=O)c2cccc(Cl)c2)c(=O)c2cc(F)c(N3CCN(c4ccc(F)cc4)CC3)cc21", "survival": "81% (inactive)"}, {"smiles": "CCCOc1ccc(CNC(=O)Cn2cc3c(n2)-c2c(oc(C(=O)N4CCOCC4)c2C)CC3)cc1", "survival": "96% (inactive)"}, {"smiles": "O=C(CCSCc1ccccc1Cl)NCCc1ccccc1", "survival": "74% (inactive)"}, {"smiles": "Cc1ccc(NC(=O)CN2CCCN(Cc3ccccc3Cl)S2(=O)=O)c(C)c1", "survival": "-1% (active)"}, {"smiles": "CC(=O)Oc1cn(C(C)=O)c2ccccc12", "survival": "84% (inactive)"}, {"smiles": "CCOC(=O)c1cccc(NC(=O)C(C)n2c(C)c3cnn(-c4ccccc4)c(=O)c3c2C)c1", "note": "(stereo not given)", "survival": "128% (inactive)"}, {"smiles": "CC(=O)c1cccc(NC(=O)[C@H](Cc2ccccc2)N2Cc3ccccc3C2=O)c1", "survival": "81% (inactive)"}, {"smiles": "Cc1ccc(-c2nc3sc(CCNS(=O)(=O)c4cc(F)ccc4F)c(C)n3n2)cc1", "survival": "-4% (active)"}, {"smiles": "O=C(Nc1ncn[nH]1)C(F)(F)C(F)F", "survival": "108% (inactive)"}, {"smiles": "COc1ccc(-n2c(-c3ccc(C)cc3)cc3c2CC(C)(C)CC3=O)c(OC)c1", "survival": "96% (inactive)"}, {"smiles": "CSc1ncc(C(=O)NCc2ccc(F)cc2)c(-c2ccccc2)n1", "survival": "87% (inactive)"}, {"smiles": "CC(=O)N1c2ccc(S(=O)(=O)NCC3CCC(C(=O)Nc4cccc(C)c4)CC3)cc2CC1C", "note": "(stereo not given)", "survival": "91% (inactive)"}, {"smiles": "Cc1ccc2cccc(NC(=O)c3cccc4c(Cl)cccc34)c2n1", "survival": "69% (inactive)"}, {"smiles": "COc1ccc2c(c1)CCc1c(C(=O)Nc3c(C)nn(Cc4ccccc4)c3C)noc1-2", "survival": "92% (inactive)"}, {"smiles": "COc1ccccc1CNc1nccn(-c2ccc(F)cc2)c1=O", "survival": "76% (inactive)"}, {"smiles": "Cc1ccc(NC(=O)c2ccc(CN3CC(=O)N4CCCCC4C3=O)cc2)cc1", "note": "(stereo not given)", "survival": "-6% (active)"}, {"smiles": "Cc1ccc(NC(=O)CC(C)S(=O)(=O)c2ccc3c(c2)NC(=O)CO3)c(Cl)c1", "note": "(stereo not given)", "survival": "87% (inactive)"}, {"smiles": "O=C(CSc1nc2cc(C(=O)NC3CCCC3)ccc2c(=O)n1CC1CCCO1)c1cccc(Cl)c1", "note": "(stereo not given)", "survival": "-3% (active)"}, {"smiles": "CCn1ccc2cc(S(=O)(=O)N3CCC(C(=O)NCC(C)c4ccccc4)CC3)ccc21", "note": "(stereo not given)", "survival": "87% (inactive)"}, {"smiles": "Cc1ccc(CCNC(=O)CSCc2nc(-c3ccc(C)cc3)oc2C)cc1", "survival": "27% (inactive)"}, {"smiles": "Cc1cccc(Cc2c(C)nc3nc(SCc4ccccc4Cl)nn3c2C)c1", "survival": "-5% (active)"}, {"smiles": "CCCCN(CCCNC(=O)CN1N=C(c2ccccc2)CCC1=O)c1ccccc1", "survival": "72% (inactive)"}, {"smiles": "Cc1ccc(Cn2c(Cc3ccccc3)nc3ccccc32)cc1", "survival": "-1% (active)"}, {"smiles": "CC(C)(C)OC(=O)N1CCC(c2c(C(=O)N3CCN(c4ccccn4)CC3)cnn2-c2ccccc2Cl)CC1", "survival": "53% (inactive)"}, {"smiles": "COc1ccc(CN2C(=O)N(c3cccc(C)c3)C(=O)C2CC(=O)Nc2ccc(F)cc2)cc1OC", "note": "(stereo not given)", "survival": "73% (inactive)"}, {"smiles": "O=C(NCC1COc2ccccc2O1)c1cn(Cc2ccc(F)cc2)nn1", "note": "(stereo not given)", "survival": "107% (inactive)"}, {"smiles": "CCCCCOc1ccc(/C=C/C(=O)Nc2sc(C)c(C)c2C(=O)OCC)cc1OC", "survival": "132% (inactive)"}, {"smiles": "O=C(COc1ccccc1)NS(=O)(=O)c1ccc(N=NN2CCOCC2)cc1", "survival": "105% (inactive)"}, {"smiles": "CSc1ccc(/C=C/c2nc3ccccc3n2S(=O)(=O)c2cccc(Cl)c2)cc1", "survival": "66% (inactive)"}, {"smiles": "CCOC(=O)c1noc2ncn(CC(=O)Nc3ccccc3OC)c(=O)c12", "survival": "133% (inactive)"}, {"smiles": "CCOc1ccccc1CNC(=O)c1ccc(N2Cc3ccccc3Oc3ncccc32)s1", "survival": "84% (inactive)"}, {"smiles": "CCC(O)c1cc2c(cc1NC(=O)c1cccc(Br)c1)OCCO2", "note": "(stereo not given)", "survival": "71% (inactive)"}, {"smiles": "COc1cccc(Cn2c(CNC(=O)C(C)C)nc3cccnc32)c1", "survival": "80% (inactive)"}, {"smiles": "CCCN(CCC)CCNC(=O)Cn1cc2c(n1)-c1c(oc(C(=O)N3CCCC3)c1C)CC2", "survival": "106% (inactive)"}, {"smiles": "COc1cccc(NC(=O)CSc2ncc3c(n2)-c2ccc(Cl)cc2N(C)S3(=O)=O)c1", "survival": "10% (active)"}, {"smiles": "CC1CCc2c(sc3nnn(Cc4ccccc4Cl)c(=O)c23)C1", "note": "(stereo not given)", "survival": "16% (inactive)"}, {"smiles": "O=C(O)c1ccc2c(c1)C(=O)NC2=O", "survival": "113% (inactive)"}, {"smiles": "COc1ccc(N2CCN(S(=O)(=O)c3ccc(-c4ccno4)cc3OC)CC2)cc1", "survival": "1% (active)"}, {"smiles": "O=c1[nH]c2ccc(N=Cc3ccccc3C(F)(F)F)cc2[nH]1", "survival": "116% (inactive)"}, {"smiles": "CCCn1c(=O)c2sccc2n2c(CCCC(=O)NCCOC)nnc12", "survival": "97% (inactive)"}]}]}
